From PubChem BioAssay AID686935 (National Center for Advancing Translational Sciences (NCATS), 2013)
Results filed as inconclusive are left out. Calls of active or inactive are those of the source. Calls follow the shape of the dose curve; as a rule, active = well fitted curve in the direction sought with a large enough effect; inconclusive = small, poorly fitted or top-dose-only effect, or another doubt; inactive = no such curve, though single readings can be large or run the other way.

Experiment: qHTS Assay for Lipid Storage Modulators: CytotoxicityAssay against Probe and Analogs
Conditions: 3T3-L1 adipocytes cytotoxicity, imaging cell count; series mostly up to 20 µM
Source text: Storing lipids as a reservoir for energy or the anabolism of elementary metabolites is a common feature of probably all cells and is conserved from bacteria to humans. The universal cellular lipid storage organelle is the so-called lipid storage droplet (LD). Although ubiquitous, LDs share a simple structure composed of a hydrophobic core that harbors the storage lipids, which is shielded by a droplet-specific phospholipid monolayer to which proteins are attached. The current model of LD biogenesis involves an incorporation of the lipid core into the membrane leaflets of the endoplasmic reticulum (ER) followed by a subsequent budding-like maturation of a LD, which ultimately pinches off. Once released, LD volume can increase by localized lipogenesis or fusion of existing droplets. Storage lipids are re-mobilized enzymatically by lipase activity. Lipase regulation in the adipocyte is heavily studied and involves multiple components including catecholamine signaling, the LD-associated proteins Perilipin and comparative gene identification-58 (CGI-58) and at least two lipases named hormone sensitive lipase (HSL) and adipocyte triglyceride lipase (ATGL). LD regulation outside of the adipocyte is poorly understood and only few components are known. However, there is an urgent need to learn more about ectopic fat depots as mislocalized storage of lipids, for example in the liver or muscle, is an eminent health problem associated with insulin resistance or the metabolic syndrome. We developed a laser-scanning cytometer assay to enable 1,536-well screening and combined the results of the small molecules screen with an RNAi database based on lipid storage. In this assay we tested analogs of the probe in a cytotoxicity assay. NIH Molecular Libraries Probe Production Centers Network [MLPCN] NIH Chemical Genomics Center [NCGC] MLPCN Grant: MH085686 Assay Submitter (PI): Mathias Beller, Max-Planck-Institut fur Biophysikalische Chemie
3T3-L1 cells were obtained from ATCC (CL-173). Pre-adipocyte medium (PM-1),differentiation medium (DM-2) and after adipocyte medium (AM-1) were purchased from Zen-Bio (# PM-1-L1, DM-2-L1, AM-1-L1). […] of PM-1containing 3,000 cells was dispensed into each well of a 96-well plate (Corning, #3340), and the assay plates were incubated at 37 °C, 95% humidity and 5% CO2 for 3-5 days. The differentiation of pre-adipocyte to adipocyte was induced by removing the pre-adipocyte medium and replacing with […] of differentiation medium. […] of compounds at different concentrations dissolved in differentiation medium were added to the assay plates, along with medium exchange for differentiation to test their effects on adipocyte differentiation. The final DMSO concentration was 0.5%. Triacsin C (Sigma-Aldrich T-4540), an inhibitor of long-chain fatty acyl CoA synthetase that blocks synthesis of triglycerides, was used as a positive control for lipid under-storage. After 3 days, differentiation medium was replaced with 200ul of adipocyte maintenance medium and assay plates were incubated for 4 days. Cells were then fixed using4% of paraformaldehyde in PBS for 30 minutes at room temperature, washed 3 times with PBS buffer. Finally, the cells were stained using […] of PBS containing BODIPY lipid dye 493/530 (1:2000 -, Life Technologies, # D-3922), Hoechst 33342 (1:1000, Life Technologies, #H3570) and CellMask deep red dye (1:10,000 , Life Technologies, #H32721). Images were acquired using InCell 2000 (GE), number of cells, number of lipids, size of lipids and cells were analysis using GE Investigator software.

SMILES | outcome
CCOC(=O)C1CCN(C(=O)C2(NC(=O)Nc3ccccc3Cl)CCCC2)CC1 | inactive
CCOc1ccc(CCNC(=O)c2cc3sccc3n2Cc2ccc(F)cc2F)cc1OCC | inactive
CCOc1ccc(CCNC(=O)c2cc3ccccc3n2Cc2cccc(C)n2)cc1OCC | inactive
CCOc1ccc(CCNC(=O)c2cc3ncccc3n2Cc2cccc(C)n2)cc1OCC | inactive
CCOc1ccc(CCNC(=O)c2cc3sccc3n2CCN(C)C)cc1OCC | inactive
CCOc1ccc(CCNC(=O)c2cc3cccnc3n2Cc2cccc(C)n2)cc1OCC | inactive
CCOc1ccc(CCNC(=O)c2cc3ccccc3n2CCN2CCOCC2)cc1OCC | inactive
CCOc1ccc(CCNC(=O)c2cc3ccccc3n2Cc2ccccn2)cc1OCC | inactive
